Measured values taken from PubChem BioAssay.
Activity calls are given as the source filed them.

Columns and labels:
[1] = tested on: PRMT1 (protein arginine N-methyltransferase 1); test: small molecules binding arginine methyltransferase PRMT1 – biochemical, small-molecule microarray, 635 nm fluorescence, primary screen (AID 1088); conditions: higher = more signal;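 also: binding of Prmt1 protein to compounds spotted on small-molecule microarray slides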
[2] = growth effects on S. cerevisiae YJM789 – YJM789 clinical isolate, OD600, 24 h, basal, primary screen (AID 1089); conditions: higher = more signal, called active from +8 up or from −8 down;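 also: growth of clinical yeast isolate S. cerevisiae YJM 789 seeded 1000 cells per well; test concentration not given here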
[3] = S. pombe growth modifiers, basal conditions – strain 972, OD600, 24 h, no modulator, primary screen (AID 1090);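 also: basal condition with compound alone and no growth modifier present; test concentration not given here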; conditions: S. pombe 972 growth, higher = more signal, called active from +8 up or from −8 down
[4] = budding yeast growth modifiers under rapamycin – strain BY4716, OD600, 96 h, primary screen (AID 1091); also: test concentration not given here; conditions: S. cerevisiae BY4716 + rapamycin, higher = more signal, called active from +8 up or from −8 down
[5] = biological target: Torsin-1A-interacting protein 2 (Homo sapiens) (UniProt Q8NFQ8); test: small molecules binding lysate-expressed LULL1 – cell lysate, human LULL1 lysate, 635/667 nm fluorescence, primary screen (AID 1092); conditions: small-molecule microarray, hLULL1 lysate binding, 635 nm fluorescence; higher = more signal;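 also: probe is lysate of COS7 cells overexpressing human LULL1; score merges per-feature 667 nm fluorescence with signal-to-noise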
[6] = optical density change of DRC41 E. coli – strain DRC41, OD650, 24 h, E. coli filamentation project, primary screen (AID 1093);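 also: MC1000 strain lacking acrAB efflux and sulA so SOS filamentation is blocked; test concentration not given here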; conditions: E. coli DRC41 growth, higher = more signal, called active from +8 up or from −8 down
[7] = probe aLefty2 binding to arrayed compounds – biochemical, biotinylated probe, 635/667 nm fluorescence, primary screen (AID 1094); conditions: small-molecule microarray, higher = more signal;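 also: score merges spot fluorescence near 667 nm with spot signal-to-noise ratio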
[8] = tested on: Noggin (protein binding on small-molecule microarray); test: small molecules binding Noggin protein – biochemical, 635/667 nm fluorescence, primary screen (AID 1095); conditions: 635 nm fluorescence, higher = more signal;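 also: score merges 667 nm feature fluorescence with signal to noise over triplicate slides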
[9] = biological target: Neurogenic locus notch homolog protein 3 (Homo sapiens) (UniProt Q9UM47); test: small molecules binding NOTCH3 protein – biochemical, 635/667 nm fluorescence, primary screen (AID 1096); conditions: small-molecule microarray, 635 nm fluorescence, higher = more signal
[10] = probe aEGFR binding to arrayed compounds – biochemical, biotinylated probe, 635/667 nm fluorescence, primary screen (AID 1097); conditions: small-molecule microarray, higher = more signal;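 also: probe is a biotinylated anti-EGFR antibody binding compounds printed on slides; score combines fluorescence near 667 nm and signal to noise of each spot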
[11] = tested on: Plasmodium falciparum Sir2 (PF13_0152, Sir2A); test: Plasmodium falciparum Sir2A binding compounds – biochemical, small-molecule microarray, 635 nm fluorescence, primary screen (AID 1098); conditions: fluorescence 635 nm, higher = more signal;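 also: score merges spot fluorescence intensity with its signal-to-noise ratio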
[12] = probe aDKK1 binding to arrayed compounds – biochemical, biotinylated probe, 635/667 nm fluorescence, primary screen (AID 1099); conditions: small-molecule microarray, higher = more signal;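 also: score merges 667nm spot fluorescence with signal to noise across triplicate slides; reference of the scale not given here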
[13] = probe aCHRDL2 binding to arrayed compounds – biochemical, biotinylated probe, 635/667 nm fluorescence, primary screen (AID 1100); conditions: small-molecule microarray, higher = more signal
[14] = change in splice reporter luminescence, either direction, cell-based, HEK293, spliceosome inhibition project, primary screen (AID 1101); conditions: HEK293 splicing luciferase reporter, 24 h, higher = more signal, called active from +8 up or from −8 down;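 also: HEK293 cells carrying a splicing-competent luciferase reporter gene; test concentration not given here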
[15] = biological target: Fibroblast growth factor 10 (Homo sapiens) (UniProt O15520); test: compounds binding fibroblast growth factor 10 – biochemical, small-molecule microarray, 635 nm fluorescence, primary screen (AID 1102); conditions: FGF10 binding, fluorescence 635 nm, higher = more signal
[16] = tested on: glycogen synthase kinase-3 (GSK3A per assay name; protocol says GSK3B); test: compounds binding glycogen synthase kinase-3 – biochemical, small-molecule microarray, 635 nm fluorescence, GSK3A, primary screen (AID 1103); conditions: fluorescence 635 nm, higher = more signal; also: the record names both GSK3A and GSK3B
[17] = biological target: Epidermal growth factor receptor (Homo sapiens) (UniProt P00533); test: compounds binding epidermal growth factor receptor – biochemical, small-molecule microarray, 635 nm fluorescence, primary screen (AID 1104); conditions: EGFR binding, higher = more signal;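 also: score merges 667 nm emission intensity with spot signal to noise over triplicate slides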
[18] = biological target: Follistatin-related protein 3 (Homo sapiens) (UniProt O95633); test: compounds binding follistatin-related protein 3 – biochemical, small-molecule microarray, 635 nm fluorescence, primary screen (AID 1105); conditions: FSTL3 binding, higher = more signal;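 also: score merges emission near 667 nm and signal to noise per printed spot across three slides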
[19] = biological target: Dickkopf-related protein 1 (Homo sapiens) (UniProt O94907); test: small molecules binding DKK1 protein – biochemical, small-molecule microarray, 635 nm fluorescence scan, primary screen (AID 1106); conditions: higher = more signal;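 also: score merges emission near 667 nm with signal to noise over three replicate slides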
[20] = tested on: Inhibin beta A chain (activin A); test: small molecules binding activin A – biochemical, small-molecule microarray, 635 nm fluorescence scan, primary screen (AID 1107); conditions: INHBA, higher = more signal;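 also: mouse activin A protein probed at 4.33 µg/mL on printed slides; score merges bound-protein fluorescence near 667 nm with spot signal-to-noise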

Dickkopf-related protein 1 (Homo sapiens), sequence (O94907 whole entry, looked up): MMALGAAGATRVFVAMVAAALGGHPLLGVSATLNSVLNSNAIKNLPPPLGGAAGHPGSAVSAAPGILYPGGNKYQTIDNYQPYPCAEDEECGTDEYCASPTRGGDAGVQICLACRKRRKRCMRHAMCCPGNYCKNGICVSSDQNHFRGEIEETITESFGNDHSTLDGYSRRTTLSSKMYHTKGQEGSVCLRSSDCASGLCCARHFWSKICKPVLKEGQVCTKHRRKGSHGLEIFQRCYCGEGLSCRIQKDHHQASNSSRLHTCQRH
Fibroblast growth factor 10 (Homo sapiens), sequence (O15520 whole entry, looked up): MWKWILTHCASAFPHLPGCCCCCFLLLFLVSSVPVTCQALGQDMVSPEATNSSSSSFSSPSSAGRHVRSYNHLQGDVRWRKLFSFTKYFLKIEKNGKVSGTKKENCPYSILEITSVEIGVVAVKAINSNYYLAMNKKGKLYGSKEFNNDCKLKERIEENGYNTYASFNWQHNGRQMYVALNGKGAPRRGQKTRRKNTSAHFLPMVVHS
Neurogenic locus notch homolog protein 3 (Homo sapiens), sequence (Q9UM47 whole entry, looked up): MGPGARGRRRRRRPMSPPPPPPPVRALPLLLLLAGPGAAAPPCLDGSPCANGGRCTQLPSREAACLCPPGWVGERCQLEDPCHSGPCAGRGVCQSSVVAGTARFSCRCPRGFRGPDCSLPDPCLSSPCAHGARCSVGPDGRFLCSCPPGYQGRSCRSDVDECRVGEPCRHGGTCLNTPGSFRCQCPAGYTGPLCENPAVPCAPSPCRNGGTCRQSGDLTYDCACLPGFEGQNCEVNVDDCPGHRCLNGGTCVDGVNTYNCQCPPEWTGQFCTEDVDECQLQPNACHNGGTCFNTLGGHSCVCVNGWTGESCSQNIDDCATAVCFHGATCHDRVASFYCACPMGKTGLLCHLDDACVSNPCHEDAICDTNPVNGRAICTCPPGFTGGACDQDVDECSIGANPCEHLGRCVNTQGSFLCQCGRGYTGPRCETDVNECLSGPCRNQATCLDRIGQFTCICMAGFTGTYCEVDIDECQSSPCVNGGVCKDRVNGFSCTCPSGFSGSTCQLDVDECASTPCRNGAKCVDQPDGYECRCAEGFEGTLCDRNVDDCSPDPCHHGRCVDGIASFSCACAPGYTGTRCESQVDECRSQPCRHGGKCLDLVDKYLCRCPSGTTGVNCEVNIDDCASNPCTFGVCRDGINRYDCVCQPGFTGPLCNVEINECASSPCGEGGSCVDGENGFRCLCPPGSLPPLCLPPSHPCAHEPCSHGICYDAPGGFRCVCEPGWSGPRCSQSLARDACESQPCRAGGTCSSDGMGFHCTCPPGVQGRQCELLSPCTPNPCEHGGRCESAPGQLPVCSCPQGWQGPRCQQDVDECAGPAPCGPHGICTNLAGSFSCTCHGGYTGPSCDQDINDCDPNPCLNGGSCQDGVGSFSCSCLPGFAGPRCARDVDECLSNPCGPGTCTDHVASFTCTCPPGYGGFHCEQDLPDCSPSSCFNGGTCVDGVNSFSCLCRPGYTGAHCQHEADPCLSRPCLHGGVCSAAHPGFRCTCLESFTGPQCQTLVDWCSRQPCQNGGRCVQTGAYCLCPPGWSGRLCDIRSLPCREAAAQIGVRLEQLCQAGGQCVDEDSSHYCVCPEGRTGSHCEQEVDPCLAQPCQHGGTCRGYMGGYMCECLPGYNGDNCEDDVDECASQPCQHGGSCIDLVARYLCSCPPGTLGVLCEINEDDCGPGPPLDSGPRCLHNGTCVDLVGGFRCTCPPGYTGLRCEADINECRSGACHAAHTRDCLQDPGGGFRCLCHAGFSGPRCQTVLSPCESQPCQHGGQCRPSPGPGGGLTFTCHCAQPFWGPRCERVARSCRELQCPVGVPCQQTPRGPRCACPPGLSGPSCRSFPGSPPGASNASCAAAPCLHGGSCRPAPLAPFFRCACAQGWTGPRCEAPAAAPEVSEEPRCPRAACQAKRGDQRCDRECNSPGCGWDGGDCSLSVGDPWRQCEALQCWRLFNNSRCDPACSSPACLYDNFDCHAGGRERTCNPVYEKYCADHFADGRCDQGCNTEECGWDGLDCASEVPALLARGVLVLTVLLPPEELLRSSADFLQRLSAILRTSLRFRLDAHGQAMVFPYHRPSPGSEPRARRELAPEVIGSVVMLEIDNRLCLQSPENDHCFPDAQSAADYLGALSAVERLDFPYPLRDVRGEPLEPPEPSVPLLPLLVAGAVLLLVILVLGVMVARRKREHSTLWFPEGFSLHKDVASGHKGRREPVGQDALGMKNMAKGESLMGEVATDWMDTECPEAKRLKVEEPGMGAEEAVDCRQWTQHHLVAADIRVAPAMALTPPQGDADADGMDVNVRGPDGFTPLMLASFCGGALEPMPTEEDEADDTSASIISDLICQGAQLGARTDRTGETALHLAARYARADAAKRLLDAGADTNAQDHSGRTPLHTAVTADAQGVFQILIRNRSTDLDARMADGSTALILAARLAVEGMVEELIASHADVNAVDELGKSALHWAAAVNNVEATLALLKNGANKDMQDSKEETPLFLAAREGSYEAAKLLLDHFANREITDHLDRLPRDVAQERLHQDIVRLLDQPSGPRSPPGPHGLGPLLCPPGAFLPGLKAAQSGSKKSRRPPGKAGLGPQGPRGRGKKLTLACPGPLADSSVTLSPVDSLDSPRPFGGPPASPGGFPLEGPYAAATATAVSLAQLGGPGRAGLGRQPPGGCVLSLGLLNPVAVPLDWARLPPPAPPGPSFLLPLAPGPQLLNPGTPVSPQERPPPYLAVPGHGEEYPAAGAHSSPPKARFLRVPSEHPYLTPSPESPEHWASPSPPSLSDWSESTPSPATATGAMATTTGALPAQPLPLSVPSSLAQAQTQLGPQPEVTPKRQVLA
Epidermal growth factor receptor (Homo sapiens), sequence (P00533 whole entry, looked up): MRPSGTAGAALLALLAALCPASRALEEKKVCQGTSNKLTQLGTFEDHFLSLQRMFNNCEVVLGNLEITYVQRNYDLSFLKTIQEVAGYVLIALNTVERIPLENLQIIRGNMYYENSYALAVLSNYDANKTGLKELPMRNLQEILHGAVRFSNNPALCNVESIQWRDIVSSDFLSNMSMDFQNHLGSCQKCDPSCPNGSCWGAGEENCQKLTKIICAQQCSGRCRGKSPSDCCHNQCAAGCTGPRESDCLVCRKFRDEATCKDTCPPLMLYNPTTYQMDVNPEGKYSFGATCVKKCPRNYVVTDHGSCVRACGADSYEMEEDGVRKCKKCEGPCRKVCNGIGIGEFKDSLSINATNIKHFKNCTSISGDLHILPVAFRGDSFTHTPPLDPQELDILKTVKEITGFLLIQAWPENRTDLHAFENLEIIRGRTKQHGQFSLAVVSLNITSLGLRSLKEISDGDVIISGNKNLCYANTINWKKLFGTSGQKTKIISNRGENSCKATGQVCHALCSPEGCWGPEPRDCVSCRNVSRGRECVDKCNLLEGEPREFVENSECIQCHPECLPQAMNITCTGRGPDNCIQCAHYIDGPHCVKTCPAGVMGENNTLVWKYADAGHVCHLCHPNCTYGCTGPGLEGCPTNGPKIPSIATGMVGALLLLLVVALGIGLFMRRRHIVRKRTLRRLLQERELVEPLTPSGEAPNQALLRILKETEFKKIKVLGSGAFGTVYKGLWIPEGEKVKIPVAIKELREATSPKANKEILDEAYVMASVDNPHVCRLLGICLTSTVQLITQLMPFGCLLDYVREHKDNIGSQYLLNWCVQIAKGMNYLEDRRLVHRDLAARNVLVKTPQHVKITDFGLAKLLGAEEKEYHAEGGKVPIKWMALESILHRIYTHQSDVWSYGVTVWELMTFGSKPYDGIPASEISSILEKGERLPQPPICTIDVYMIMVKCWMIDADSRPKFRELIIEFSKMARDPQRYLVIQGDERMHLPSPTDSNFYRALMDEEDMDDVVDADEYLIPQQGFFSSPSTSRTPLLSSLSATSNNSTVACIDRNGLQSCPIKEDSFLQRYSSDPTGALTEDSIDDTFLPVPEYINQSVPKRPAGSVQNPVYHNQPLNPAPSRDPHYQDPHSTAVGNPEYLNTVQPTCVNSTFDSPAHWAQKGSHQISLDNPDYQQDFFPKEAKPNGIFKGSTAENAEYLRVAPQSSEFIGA
Follistatin-related protein 3 (Homo sapiens), sequence (O95633 whole entry, looked up): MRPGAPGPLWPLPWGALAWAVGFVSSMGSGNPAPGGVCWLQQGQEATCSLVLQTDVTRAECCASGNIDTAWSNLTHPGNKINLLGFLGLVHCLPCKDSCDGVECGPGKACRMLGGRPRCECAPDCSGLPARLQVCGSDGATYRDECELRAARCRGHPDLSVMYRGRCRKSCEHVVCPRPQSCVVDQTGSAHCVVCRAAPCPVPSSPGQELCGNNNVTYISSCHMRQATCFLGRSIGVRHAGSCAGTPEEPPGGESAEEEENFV
Torsin-1A-interacting protein 2 (Homo sapiens), sequence (Q8NFQ8 whole entry, looked up): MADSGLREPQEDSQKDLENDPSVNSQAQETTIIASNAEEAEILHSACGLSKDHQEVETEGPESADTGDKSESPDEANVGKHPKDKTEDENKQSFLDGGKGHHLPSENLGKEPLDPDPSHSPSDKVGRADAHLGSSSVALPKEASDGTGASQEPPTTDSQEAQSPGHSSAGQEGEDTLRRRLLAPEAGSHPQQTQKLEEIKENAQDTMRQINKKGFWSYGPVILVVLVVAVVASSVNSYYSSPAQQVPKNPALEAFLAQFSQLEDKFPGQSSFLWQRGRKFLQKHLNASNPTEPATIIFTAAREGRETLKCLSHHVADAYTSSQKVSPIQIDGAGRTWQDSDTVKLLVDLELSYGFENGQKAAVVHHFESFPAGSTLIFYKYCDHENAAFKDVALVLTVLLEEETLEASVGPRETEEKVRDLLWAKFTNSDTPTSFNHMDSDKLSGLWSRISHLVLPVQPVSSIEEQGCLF

SMILES | composite z-score [1] | z-score [2] | z-score [3] | z-score [4] | composite z-score [5] | z-score [6] | composite z-score [7] | composite z-score [8] | composite z-score [9] | composite z-score [10] | composite z-score [11] | composite z-score [12] | composite z-score [13] | z-score [14] | composite z-score [15] | composite z-score [16] | composite z-score [17] | composite z-score [18] | composite z-score [19] | composite z-score [20]
COc1ccc(O[C@H]2C=C[C@@H](c3ccccc3)O[C@@H]2COC(=O)CCC(C)=NO[C@@H]2O[C@H](COC(C)=O)[C@@H](OC(C)=O)[C@H](OC(C)=O)[C@H]2OC(C)=O)cc1 | 1.44 | 1.2 (inactive) | 1.03 (inactive) | 0.865 (inactive) | 0.727 | 0.271 (inactive) | -0.253 | 0.749 | 1.1 | -0.0271 | 0.538 | -0.397 | -0.374 | -0.315 (inactive) | 0.799 | 1.01 | 0.609 | 1.12 | 0.275 | -0.116
CO[C@H]1COC(=O)CCC[C@@H](C)[C@H](OC)COC(=O)[C@@H](C)NC(=O)CC=C[C@@H]1C | 1.4 | -0.994 (inactive) | -1.11 (inactive) | 0.0722 (inactive) | -1.7 | -0.597 (inactive) | -0.145 | 1.27 | 0.571 | 0.0115 | 1.69 | -0.502 | -1.14 | -1.15 (inactive) | 0.313 | 0.97 | 1.2 | 0.938 | 1.57 | 1.21
Cc1cc2c(nc1C)CCCN2CC(O)CN1CCCc2nc(C)c(C)cc21 | 0.692 | 0.623 (inactive) | 0.73 (inactive) | -0.238 (inactive) | 1.89 | -0.605 (inactive) | 0.256 | 0.256 | 0.625 | -0.002 | 0.264 | 0.125 | 0.258 | -0.153 (inactive) | 0.92 | 0.388 | 0.36 | 0.552 | 0.536 | 1.17
COC(=O)C=CCCc1coc(C=CCNC(=O)OC)n1 | 1.45 | 0.339 (inactive) | 0.255 (inactive) | 0.196 (inactive) | 0.254 | -1.42 (inactive) | 0.17 | 1.37 | 1.08 | 0.161 | 0.844 | 0.161 | -0.388 | 0.183 (inactive) | 0.789 | 0.643 | 0.867 | 1.07 | 1.16 | 1.3
O=C1C[C@@H](O)[C@@H](O)[C@@H]2[C@@H]3C(=O)N(C[C@@H]4CCCO4)C(=O)[C@@H]3CC[C@@H]12 | 0.282 | -0.217 (inactive) | -0.519 (inactive) | -0.404 (inactive) | 1.17 | 0.48 (inactive) | -0.0708 | 0.658 | 0.472 | 0.091 | 0.495 | -0.185 | -0.7 | -0.0639 (inactive) | 0.612 | 0.718 | 0.573 | 0.761 | 0.823 | -0.0076
C[C@@H](c1ccccc1)N1C(=O)[C@H]2[C@H]3[C@H](O)[C@H](O)CC(=NOCc4ccccc4)[C@H]3CC[C@H]2C1=O | 1.3 | 0.435 (inactive) | 0.107 (inactive) | 0.0942 (inactive) | 2.38 | -0.0659 (inactive) | -0.0942 | 0.374 | 0.354 | -0.0424 | 0.8 | -0.197 | -0.442 | -0.0874 (inactive) | 0.601 | 0.535 | 0.45 | 0.44 | 0.312 | -0.27
CCN1C(=O)[C@H]2[C@H]3[C@H](O)[C@H](O)CC(=NNC(=O)OCc4ccc(OC)cc4)[C@@H]3CC[C@H]2C1=O | -0.235 | -1.31 (inactive) | -1.45 (inactive) | -0.287 (inactive) | 0.0228 | 0.214 (inactive) | 0.241 | 0.51 | -0.428 | -0.113 | -0.492 | 1.08 | 0.765 | 0.564 (inactive) | -0.0766 | 0.269 | -0.0752 | 0.0539 | -0.808 | 0.242
O=C1[C@H]2[C@H]3[C@H](O)[C@H](O)CC(=NO[C@@H]4O[C@H](CO)[C@@H](O)[C@H](O)[C@H]4O)[C@H]3CC[C@H]2C(=O)N1c1cccc(Oc2ccccc2)c1 | 0.69 | -0.513 (inactive) | 0.0816 (inactive) | -0.642 (inactive) | 0.543 | 0.563 (inactive) | -0.253 | 0.329 | 0.861 | -0.0549 | 0.0739 | -0.187 | -0.478 | 0.0512 (inactive) | 0.73 | 0.67 | 0.508 | 0.598 | 0.71 | -0.204
CO[C@H]1COC(=O)CC=C[C@H](C)COC(=O)[C@@H](C)NC(=O)CC=C[C@@H]1C | 1.53 | -0.78 (inactive) | -0.809 (inactive) | -1.18 (inactive) | -1.13 | 0.0007 (inactive) | -0.289 | 1.88 | -0.222 | -0.0606 | 1.56 | -0.335 | -1.42 | -1.31 (inactive) | 0.337 | 0.913 | 1.32 | 1.47 | 1.65 | 0.872
COC(=O)[C@H](C)NC(=O)CCC1CC(OC(=O)NCc2cccc3ccccc23)CC2(CCCC(COC(=O)NCC(c3ccccc3)c3ccccc3)O2)O1 (stereo not given in full) | 1.48 | -0.797 (inactive) | 0.104 (inactive) | -0.691 (inactive) | 2.99 | 0.0609 (inactive) | -0.166 | 0.661 | 1.09 | -0.0509 | 0.208 | -0.0014 | -0.523 | 0.026 (inactive) | 0.715 | 1.27 | 0.702 | 0.601 | 0.386 | -0.396
